# Results taken from the supplement of paper PMC11634586.
# Structures can show the parent of a compound that is named as a salt. A number with no mark means an inactive call.
# System: NCI-H1688
# Experiment: inhibition of cell viability relative to untreated control (fraction); higher = stronger growth inhibition, active = 0.5 or more
# Conditions: 30 µM; 24 h
# Procedure: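 Natural product library (TargetMol, 640 compounds) screened on NCI-H1688 SCLC cells at 30 µM for 24 h; viability by CCK-8 absorbance at 450 nm, normalised to untreated control and expressed as inhibition rate (fraction). Compounds with >50% reduction in viability were selected as hits.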
row,SMILES,inhibition of cell viability
1,COC1=C[C@@H]2[C@@H]3Cc4ccc(OC)c(O)c4[C@]2(CCN3C)CC1=O [Sinomenine],-0.13
2,C1=C2CCCN[C@H]2[C@@H]2C[C@H]1[C@H]1CCCCN1C2 [Aloperine],0.311
3,C=C(C)[C@H]1Cc2c(ccc3c2O[C@@H]2COc4cc(OC)c(OC)cc4[C@@H]2C3=O)O1 [Rotenone],0.823 (active)
4,C[C@H]1CC(=O)C[C@@H]2CC[C@H]3[C@@H]4CC[C@H](O)[C@@]4(C)CC[C@@H]3[C@]21C [Mesterolone],0.237
5,C[C@@H]1C[C@@H]([C@H](O)CC2CC(=O)NC(=O)C2)C(=O)[C@@H](C)C1 [Actidione],0.943 (active)
6,COc1cc([C@@H]2c3cc4c(cc3[C@@H](O)[C@H]3COC(=O)[C@H]23)OCO4)cc(OC)c1O [4'-Demethylepipodophyllotoxin],0.568 (active)
7,C[C@H]1CCC/C=C/[C@@H]2C[C@H](O)C[C@H]2[C@H](O)/C=C/C(=O)O1 [Brefeldin A],0.704 (active)
8,CC[C@H]1CN2CC[C@H]1C[C@@H]2[C@@H](O)c1ccnc2ccc(OC)cc12 [Hydroquinidine],-0.0507
9,C[C@@H]1O[C@@H](O[C@H]2C[C@@H](O)[C@]3(CO)[C@H]4[C@H](O)C[C@]5(C)[C@@H](C6=CC(=O)OC6)CC[C@]5(O)[C@@H]4CC[C@]3(O)C2)[C@H](O)[C@H](O)[C@H]1O [Ouabain octahydrate],0.99 (active)
10,CC1=C(O)C(=O)C=C2C1=CC=C1[C@@]2(C)CC[C@@]2(C)[C@@H]3C[C@](C)(C(=O)O)CC[C@]3(C)CC[C@]12C [Celastrol],1 (active)
11,CC(C)=CCC[C@](C)(O)[C@H]1CC[C@]2(C)[C@@H]1[C@H](O)C[C@@H]1[C@@]3(C)CC[C@H](O)C(C)(C)[C@@H]3[C@@H](O[C@@H]3O[C@H](CO)[C@@H](O)[C@H](O)[C@H]3O)C[C@]12C [Ginsenoside Rh1],0.0296
12,CCC1=C[C@H]2CN3CCc4c([nH]c5ccccc45)[C@](C(=O)OC)(C2)[C@H]13 [Catharanthine],0.0372
13,O=C(/C=C/c1ccccc1)OC[C@H]1O[C@@H](O[C@@H]2OC=C[C@H]3[C@H](O)[C@@H]4O[C@]4(CO)[C@@H]23)[C@H](O)[C@@H](O)[C@@H]1O [Picroside I],0.253
14,COc1ccc2c(c1O)-c1c(OC)c(OC)cc3c1[C@H](C2)N(C)CC3 [S-Isocorydine(+)],0.0897
15,CN1[C@@H]2C[C@@H](OC(=O)[C@H](CO)c3ccccc3)C[C@H]1[C@@H]1O[C@@H]12 [Scopolamine HBr trihydrate],0.0269
16,COc1cccc(C=O)c1OC [o-Veratraldehyde],-0.267
17,COc1cccc2c1cc([N+](=O)[O-])c1c(C(=O)O)cc3c(c12)OCO3 [Aristolochic Acid],0.49
18,COc1cc2c3c(c1OC)-c1ccccc1C[C@H]3N(C)CC2 [Nuciferine],0.173
19,C[C@]12CC[C@H](O)C[C@H]1CC[C@@H]1[C@@H]2CC[C@]2(C)[C@@H](c3ccc(=O)oc3)CC[C@]12O [Bufalin],0.985 (active)
20,C#C[C@]1(O)CC[C@H]2[C@@H]3CCC4=CC(=O)CC[C@]4(C)[C@H]3CC[C@@]21C [Ethisterone],0.178

row,SMILES,inhibition of cell viability
1,CCC(=O)O[C@H]1CC[C@H]2[C@@H]3CC[C@H]4CC(=O)[C@H](C)C[C@]4(C)[C@H]3CC[C@]12C [Drostanolone Propionate],0.313
2,CN1[C@@H]2CC[C@H]1C[C@@H](OC(=O)[C@H](CO)c1ccccc1)C2 [L-Hyoscyamine],0.305
3,COc1cc2c(cc1OC)C13CCN4CC5=CCOC6CC(=O)N2C1C6C5CC43 (stereo not given) [Brucin],-0.145
4,O=c1ccc2cc(O[C@@H]3O[C@H](CO)[C@@H](O)[C@H](O)[C@H]3O)c(O)cc2o1 [Esculin],-0.139
5,CC(=O)O[C@H]1C(=O)[C@@]2(C)[C@H]([C@H](OC(=O)c3ccccc3)[C@]3(O)C[C@H](O)C(C)=C1C3(C)C)[C@]1(OC(C)=O)CO[C@@H]1C[C@@H]2O [Baccatin III],0.535 (active)
6,COc1ccc2c3c([nH]c2c1)C(C)=NCC3 [Harmaline],-0.11
7,CCC(=O)O[C@H]1CC[C@H]2[C@@H]3CCC4=CC(=O)CC[C@]4(C)[C@H]3CC[C@]12C [Testosterone propionate],-0.173
8,C[C@]12CC[C@H](O)CC1=CC[C@@H]1[C@@H]2CC[C@]2(C)C(=O)CC[C@@H]12 [Dehydroepiandrosterone],0.0365
9,C[C@]12CCC(=O)C=C1CC[C@@H]1[C@@H]2CC[C@@]2(C)[C@H]1CC[C@]2(C)O [17-Methyltestosterone],0.403
10,CC(=O)O[C@@]12CO[C@@H]1C[C@H](O)[C@@]1(C)C(=O)[C@H](O)C3=C(C)[C@@H](OC(=O)[C@H](O)[C@@H](NC(=O)c4ccccc4)c4ccccc4)C[C@@](O)([C@@H](OC(=O)c4ccccc4)[C@H]21)C3(C)C [Deacetyltaxol],0.667 (active)
11,CN1[C@@H]2C[C@@H](OC(=O)[C@H](CO)c3ccccc3)C[C@H]1[C@@H]1O[C@@H]12 [Scopolamine HBr],-0.0423
12,CN1[C@H]2C[C@H](OC(=O)[C@H](CO)c3ccccc3)C[C@@H]1[C@@H](O)C2 [Anisodamine],0.2
13,C[C@@H]1CC[C@H]2[C@@H](C)C(=O)O[C@@H]3O[C@@]4(C)CC[C@@H]1[C@]32OO4 [Artemisinin],0.118
14,CC[C@@]1([C@@H]2O[C@@H]([C@H]3O[C@@](O)(CO)[C@H](C)C[C@@H]3C)C[C@@H]2C)CC[C@H]([C@]2(C)CC[C@]3(C[C@H](O)[C@@H](C)[C@@H]([C@@H](C)[C@@H](OC)[C@H](C)C(=O)O)O3)O2)O1 [Monensin sodium salt],0.761 (active)
15,C/C=C(\C)C(=O)N[C@@H](c1ccccc1)[C@@H](O)C(=O)O[C@H]1C[C@@]2(O)[C@@H](OC(=O)c3ccccc3)[C@@H]3[C@]4(OC(C)=O)CO[C@@H]4C[C@H](O)[C@@]3(C)C(=O)[C@H](OC(C)=O)C(=C1C)C2(C)C [Cephalomannine],0.721 (active)
16,CC[C@H](C)[C@H]1O[C@]2(C=C[C@@H]1C)C[C@@H]1C[C@@H](C/C=C(\C)[C@@H](O[C@H]3C[C@H](OC)[C@@H](O[C@H]4C[C@H](OC)[C@@H](O)[C@H](C)O4)[C@H](C)O3)[C@@H](C)/C=C/C=C3\CO[C@@H]4[C@H](O)C(C)=C[C@@H](C(=O)O1)[C@]34O)O2.CO[C@H]1C[C@H](O[C@H]2[C@H](C)O[C@@H](O[C@@H]3/C(C)=C/C[C@@H]4C[C@@H](C[C@]5(C=C[C@H](C)[C@@H](C(C)C)O5)O4)OC(=O)[C@@H]4C=C(C)[C@@H](O)[C@H]5OC/C(=C\C=C\[C@@H]3C)[C@]54O)C[C@@H]2OC)O[C@@H](C)[C@@H]1O [Abamectin],1.01 (active)
17,C[C@@H]1C(=O)O[C@H]2[C@H](O)[C@@]34O[C@@H]5OC(=O)[C@H](O)[C@@]56[C@H](C(C)(C)C)[C@H](O)C(OC3=O)[C@]64[C@@]12O (stereo not given in full) [Ginkgolide C],-0.00562
18,CNC1CC(N)C(O)C(OC2OC(CO)C(O)C3OC4(OC(C(N)CO)C(O)C(O)C4O)OC23)C1O (stereo not given) [Hygromycin B],0.829 (active)
19,O=c1ccc2ccc3occc3c2o1 [Isopsoralen],-0.0131
20,CC(C)=CCC[C@](C)(O)[C@H]1CC[C@]2(C)[C@@H]1[C@H](O)C[C@@H]1[C@@]3(C)CC[C@H](O[C@@H]4O[C@H](CO)[C@@H](O)[C@H](O)[C@H]4O)C(C)(C)[C@@H]3CC[C@]12C [Ginsenoside Rh2],0.269
